Measured values as given in PubChem BioAssay AID1159506 (National Center for Advancing Translational Sciences (NCATS), 2015).
In all, about 59,000 sequences were measured (the read-out: median about -0.00055, lowest 2% from about -2 on). Shown is part of a subset that was picked to be rich in the lowest values.

test: Identification of proteins required for the processing of the EWS-FLI1 nascent transcript; conditions: TC32 Ewing sarcoma NR0B1-luc vs CMV-luc (EWS-FLI1 target promoter against control promoter), 48 h; screened at 20 nM (by protocol);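 further: robust z of luciferase light less the median z of siRNAs with the same seed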
How it was run: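 Readout: OneGlo luminescence, 48 h post-transfection, TC32-NR0B1-luc vs TC32-CMV-luc in parallel. siRNA 20 nM final, RNAiMax lipid, 600 cells/well; z-score-MAD transformed, then seed-adjusted.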

| Sequence | seed-corrected z-score |
| --- | --- |
| UACGUGCCGAGUCAUCAGU against DOK4 | -2.12 |
| UCUCUGUAUGUGACUGUGA against SNRPD3 | -2.85 |
| UGCAUGAUGAGUGAGGUGC against CYP26B1 | -0.927 |
| UUACAUAUCACGUACAUCC against SENP8 | 0.448 |
| UUUGGUGAUUUCAUAAUCC against PCDH18 | -0.027 |
| UUCGUGACUGUCAUCAUCC against CARD11 | 0.437 |
| UGACUGUAAACAGAGGCGG against SSR4 | -0.396 |
| UGAACCUCUAGACUCAUAG against ZDBF2 | -0.0347 |
| UGUCGUUUUUGUAUCCUUG against CAGE1 | -1.32 |
| AUAGAGGUGAGGGUCAUGC against TGFBI | -2.38 |
| UAACCGUUCCCGCAAACAC against TFAP2E | -0.2 |
| UGGACUCCUACAUUACUGC against EFCAB13 | 0.0128 |
| UAUGCUCAAAUACCUUUGC against CAT | 0.148 |
| UUCAGUUCUAGAGGUCUGC against TMEM53 | -0.0791 |
| UAGUAGCAUAGUUCAGUGG against OR51T1 | 0.179 |
| ACAUCAACCACUACAGUGC against PCDHB7 | -0.314 |
| AUUCUUACAAUCUAAAGGC against SUPT7L | 0.435 |
| ACAUGAUCAACUGGUAGUC against TTBK1 | -4.16 |
| UACUGGUCAAUCGCUGUUC against CEP192 | -0.996 |
| UGCAGGAUGACCAAAGUGC against LGALS14 | 0.705 |
| UACUUUCAUAUGCAGGUCC against PCDH8 | -1.4 |
| UUGACUGUCACUGAGGUAG against SDK2 | -0.0428 |

| Sequence | seed-corrected z-score |
| --- | --- |
| UAGUUUAACCUUGUCAUCC against CASC4 | -0.368 |
| UUUGUAGAGAAGUUUCACC against ZNF517 | 0.211 |
| UUUGUCGUCACUGUAUUCC against ING5 | -0.505 |
| UUAUUGACACGAAUACAUC against BTG3 | 0.565 |
| UUACUAGCUCCGGUGGCAC against KCNK4 | -0.0516 |
| UUUUCUCCCUUUAUAAGGC against OXCT1 | 1.02 |
| UGGAGUUCUUAUAAAAUGC against C15orf43 | -0.277 |
| AUCCGGAUCAUCGAGUCUG against ATP1B4 | -0.782 |
| UGCUUGAGCAGAAUGACCG against DIO2 | -2.14 |
| UCAUUGAUUAGGUGGAUGC against RRP9 | -0.724 |
| UACGUUAGUUUUGACACGC against RALY | -0.653 |
| UCUGGAACUAUUUACUCGG against NEMP1 | -14.8 |
| UCCAUAAUCUGUUUCGCUG against INTS4 | -1.43 |
| AAACUAUACACGGUCGUCC against RFESD | -0.265 |
| UAACUGAAUGGCAUCCCGG against C6orf226 | 0.21 |
| ACAGUGGUGAGUUAUCUCA against CDC42 | -2.8 |
| AAAUGAACAGGUUUGGAAC against GRPR | 0.695 |
| UUCGCAAUGUUGGUUCACC against TEX15 | -0.211 |
| AUGAGUUUAAAGUACAAAG against TBC1D3G | -0.961 |
| AAACCUAAAAAUGCACUCC against MAGEE1 | 0.116 |
| UUAGCAUUCCUGGAAUCCG against EIF5B | -2.11 |
| UAUAUAUCGCCCAUCUCUC against OARD1 | -0.737 |

| Sequence | seed-corrected z-score |
| --- | --- |
| UAGAAUUUCUCGUACAACC against RALGPS1 | 0.75 |
| UGUUUAUUAGAAGUGACUC against FOLR2 | -0.238 |
| UAAUCGUUUCUACAAGAUC against ATF7IP | -2.43 |
| UCCUGGAGCAUAUCCGAGC against TMPRSS5 | 0.289 |
| UACUUAUCUCUGUCUGUUU against UBE2D3 | -1.14 |
| UCUACUAUCAUUGUCCCUU against TAL1 | 0.0482 |
| UUGGUAGGCAUCGUAGUAG against CLDN2 | 0.894 |
| UAAUCUAUCCAGGAAUUCC against TTC5 | 0.1 |
| AAAAGAUGCCCAUUCAUUG against DCDC2C | 1.89 |
| AUUGCUACUGAUAUAAGCC against DICER1 | -0.452 |
| UCUUCGUCCACUCUGAAUC against NMU | -2.29 |
| UAUUGUAGAUUGAACAGCC against NSMCE2 | 0.561 |
| UUCUGACCAAGCAAACUCG against SF3B1 | -2.7 |
| UGUGCGAGAACAUUCCUGC against HIP1R | 0.0278 |
| UAGUCGAUUAAACAGAGCC against RBPJ | 0.0342 |
| UUCUUGAUGAUCUUUAGCU against LONP1 | 0.0484 |
| UAAGGGUCCUUCCAUGGCC against PVRIG | 0.201 |
| UGUUGUCAAAACCACUGCC against CTBP1 | -1.98 |
| UUUCUUAUCACCAUCAAAC against PGD | 0.244 |
| AUACGUAUCCCGGACGCAG against SLC25A47 | 2.25 |
| UCAUUGACAUUGGUCACGG against CYP27C1 | -0.22 |
| UUUCGUAAUAUGCGGCCUC against ASPA | -0.032 |

| Sequence | seed-corrected z-score |
| --- | --- |
| AUACAUGUCAGCUGAGUAG against POU2AF1 | -0.413 |
| CUUGUAGCUUCUCUACAUC against LOC441347 | -0.389 |
| UUUUUCGACAGGAAAGUGU against C5orf60 | 0.245 |
| UUGUCUUCCUCCAUUGUCG against TSGA10IP | -0.628 |
| UUUGUUACAAGCACCUACU against LOC730179 | 0.536 |
| UCAGGGUAUUCAUUGGUGC against INCA1 | -3.45 |
| UAUUUAUUAGAAACAUGGG against ZNF415 | -2.45 |
| UUCUUACACCUGACGAAGC against WNT5B | 0.217 |
| UCGCUGUCCUUUAAGAGGC against NKAIN4 | -0.183 |
| UAAGCGAUCCAUAUCAAAC against PROX1 | 0.491 |
| UGUAUUCCAACCUACAAAC against HGSNAT | -0.666 |
| AAGUGGACUUGAGAUGUGG against PPP1R1A | -0.084 |
| UAUCUUCGUACUCAUUUGG against TNFAIP6 | -2.49 |
| UGGGAUAUCACCAACGACG against CCDC168 | -0.371 |
| UGAUGUACUGUGGAAGGUC against MAST3 | -1.59 |
| UGAGGACAUCGAAGAGGCC against HTR6 | 1.21 |
| UUUAUCCCGAAGGAGGUUC against CAB39L | -2.55 |
| UUAGUACAGAUGCAGUUCU against OR56A5 | -14.6 |
| UCAUCUAGAAGAAUAUUCU against SGK494 | 0.387 |
| AAAAGACCAAAGCCCAUGU against RPLP1 | -2.92 |
| UAGGUUGUGACUGGUGGUG against ARID5A | -3.43 |
| UAAUGUAGAACAUUUUGAC against LECT2 | 0.659 |

| Sequence | seed-corrected z-score |
| --- | --- |
| AUUCGGAUUUGGGUCGUGC against PCDHGB2 | 0.36 |
| AUCCUCACCAUGGACAACG against CELA3A | -0.518 |
| UAUAACAGCAGUAUCUGUC against TMEM215 | 0.183 |
| AUUGAGGUAGGAGCCGUCG against FGFRL1 | -2.32 |
| UUUGAUGAAGGGUACGUGG against KIF11 | -2.31 |
| AUUAGAACUACAGCUCUCG against LOC648999 | 0.638 |
| UUGCUUAUGAGCUUGAUGG against MAST1 | -2.39 |
| UUUGGAGCCGAAAGCAUUG against TBX4 | -0.381 |
| UUGUAGUUCAGCUGGUUGU against SPATA2 | -2.04 |
| UAUGUACUUCUGACAAGUC against RNF125 | 0.00921 |
| UUCCUUAAGGUGUCCCUCC against HSPA12A | 0.369 |
| UAAGCAUCUCACAAAAUCG against MITD1 | -0.778 |
| UAUGGAAUAAGUUGCUCGA against MED30 | -0.0259 |
| AAUACAAUGAGGAUGUUGC against MCHR2 | -0.242 |
| UAUGUGCUGGUGAUCCUUC against DEAF1 | 0.839 |
| UCCGUUUCCAUAAUUACAG against SCUBE1 | -0.917 |
| UUCCCUUUCACGUCCAUGU against WFIKKN2 | -0.0396 |
| UGCUGCUUCCCUAAGAUCC against ATG4A | 0.243 |
| ACAGUAUCCUCAGAUGUCC against SHROOM2 | 0.0618 |
| AAUAGUUAUUUUGUUGAGC against C6orf52 | -0.622 |
| ACACCUGUGACUAAGACCC against SDR39U1 | -0.296 |
| AAAGUUUCACUCUUUCUGG against TPT1P8 | -0.645 |

| Sequence | seed-corrected z-score |
| --- | --- |
| UGAUCAUCAGCGGUGAGGC against HMGB3P19 | -1.07 |
| UUAGCAUCCACGAUACCAC against CFAP47 | 0.706 |
| UUUCCUUCCAACUCUGCGC against ZNF835 | -1.63 |
| UCAACACCCAGGUAGCGGA against DUSP26 | -2.05 |
| UAUAGUUAAAUCCAUCAUC against CALU | 0.272 |
| UCACUUUGAACUUUCCGGC against SCP2D1 | -1.27 |
| ACGGUUUUUACAUCGAUUC against PTPRO | 0.657 |
| UUCUUUUGACUCUUAGUCC against CLEC4C | -2.28 |
| UCUUUCUUUAGUCUGAGUG against NMUR2 | 0.78 |
| UCAUUGAGAAUUCUCCGGG against NENF | 2.29 |
| UGCUAUAUCUAGAUGUUCC against RMDN2 | -0.178 |
| AAAAUGAGAACGUAAAGUC against VN1R5 | -0.139 |
| UCACUAGCAAGGUUCUCCC against LARP4B | 0.24 |
| UACGCUUGAAGUACCGAUG against SLC7A1 | -2.19 |
| UUGUCCUUCAGGAACACCG against EPB41L1 | 0.385 |
| UUAGUGAUAUUCUUGACAG against PSMD5 | 0.816 |
| UUUCGGUACGUGUAGUAGC against STRA6 | 0.803 |
| AACGAUUUUAUCCAAAAUG against FBXO25 | 0.881 |
| UGUCCAAUUAGGGACCAGC against SLF2 | -0.225 |
| UCCCUAACAAAGCAUGUAC against ISL1 | -0.138 |
| UAGGUGUGCAUCAUAGUAA against C11orf94 | -0.539 |
| UUCAUGUUCAGAGUCAACG against SSRP1 | 1.02 |
